Experimental findings from PubChem BioAssay (NCATS) are described below.

The nature of test [1]: Cell Viability - LYMP2-006 (AID 978). Note: % is set by controls: 0 for no effect and ±100 for the full control effect; nearly all actives have a fitted effect of over 60% in size. The essentials:
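Concentration-dependent loss of intracellular ATP in a human lymphoblastoid line after 24 hr treatment at 37 C was measured by CellTiter-Glo luminescence, with AC50 values obtained from standard Hill-equation modelling.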

A short description of test [2]: Cell Viability - LYMP2-007 (AID 979).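 Note: cells exposed to compound for 24 h before reading; 0% = DMSO only and the negative end = 92 µM tetraoctylammonium bromide; nearly all actives have a fitted effect of over 60% in size.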 In a few lines:
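Measured via luciferase-based ATP quantitation: lymphoblastoid cells, 24 hr compound exposure at 37 C, AC50 from Hill fits.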

Test [3] is described as follows: Cell Viability - LYMP2-008 (AID 980).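 Note: cells exposed to compound for 24 h at 37 °C; % is set by controls: 0 for no effect and ±100 for the full control effect; nearly all actives have a fitted effect of over 60% in size.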 In a few lines:
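Measured: ATP-dependent luminescence, proportional to viable cell number, in human lymphoblastoid cells treated 24 hr with compound in complete culture medium. Values are AC50s from Hill-equation modelling of qHTS titrations.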

A short description of test [4]: Cell Viability - LYMP2-010 (AID 981). Note: % is set by controls: 0 for no effect and ±100 for the full control effect; nearly all actives have a fitted effect of over 55% in size. In a few lines: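 This 24 hr viability screen uses LYMP2-010 lymphoblastoid cells, quantifies ATP via luciferase luminescence, and derives AC50 from Hill fits of qHTS concentration-response data.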
Test [5] in a line: Cell Viability - LYMP2-012 (AID 982).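 Note: cellular ATP by luciferase luminescence where a drop means cytotoxicity; cells exposed to compound for one day before reading; 0% = DMSO only and full loss = 92 µM tetraoctylammonium bromide; nearly all actives have a fitted effect of over 55% in size.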
The nature of test [6]: Cell Viability - LYMP2-016 (AID 984). Note: % is set by controls: 0 for no effect and ±100 for the full control effect; nearly all actives have a fitted effect of over 55% in size. The essentials:
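Acute toxicity in a Coriell human lymphoblastoid line is scored as loss of intracellular ATP over 24 h of treatment in complete medium. CellTiter-Glo signal is fitted across concentrations with the Hill equation to give AC50.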

The nature of test [7]: Cell Viability - LYMP2-020 (AID 986).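 Note: cells exposed to compound for 24 h at 37 °C; plate controls were DMSO only for no effect and tetraoctylammonium bromide at 92 µM for full effect; nearly all actives have a fitted effect of over 55% in size.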 The essentials: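 Cells at 2500 per well receive a 24 hr compound exposure at 37 C. Viability is measured as ATP-dependent luciferase luminescence, with AC50 modeled from qHTS concentration-response curves.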
The nature of test [8]: Cell Viability - LYMP2-022 (AID 987). In a few lines: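 In this qHTS cytotoxicity screen, compound titrations were incubated 24 hr at 37 C with human lymphoblastoid cells in complete medium. Luciferase-based ATP luminescence provided the viability signal.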
Test [9] in a line: Cell Viability - LYMP2-024 (AID 988).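 Note: plate controls were DMSO only for no effect and 92 µM tetraoctylammonium bromide for full effect; nearly all actives have a fitted effect of over 60% in size.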 The essentials:
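Cells at 2500 per well received compound for 24 hr after a 5 hr settling period. Viability was scored by CellTiter-Glo luminescence, with AC50 from Hill fits.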

Test [10] is described as follows: Cell Viability - LYMP2-026 (AID 989).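 Note: cells exposed to compound for 24 h at 37 °C; % is set by controls: 0 for no effect and ±100 for the full control effect; nearly all actives have a fitted effect of over 50% in size.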 The essentials: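 Acute toxicity screen in complete culture medium, with 24 hr compound exposure at 37 C. Viability read as cellular ATP via luciferase reaction, with tetraoctylammonium bromide (6.4pM to 92 uM) as positive control.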
Test [11] has as its target Alpha-galactosidase A (Homo sapiens) (UniProt P06280). Kind of test: Counterscreen for Glucocerebrosidase Inhibitors: qHTS Assay for Human alpha-Galactosidase at pH 4.5 (AID 992). Note: 0% is about no effect. In a few lines:
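Steps: enzyme (2 nM final), then compound across 0.7 nM to 77 uM, then 80 uM fluorogenic galactopyranoside substrate; incubate 20 min at room temperature; quench at pH 10; measure fluorescence at 365/440 nm.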

The nature of test [12]: Cell Viability - LYMP1-002 - Assay at 24 hr (AID 993). Note: % is set by controls: 0 for no effect and ±100 for the full control effect. The essentials: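 Viability was judged from intracellular ATP using a luciferase read-out, following a 24-hour compound incubation at 37 C of lymphoblastoid cells seeded at 2500 per well. Concentration-response data were fitted to the Hill equation for AC50.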
Test [13] can be described thus: Cell Viability - LYMP1-002 - Assay at 40 hr (AID 994). The essentials: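 Concentration-dependent ATP loss after 40 hr treatment at 37 C defined toxicity; AC50 values were obtained by fitting the standard Hill equation.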
The target of test [14] is alpha-glucosidase (Oryza sativa, rice) (UniProt Q653V4). Put plainly: Counterscreen for Glucocerebrosidase Inhibitors: qHTS Assay for Rice alpha-Glucosidase at pH 5.0 (AID 997).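 Note: 0% = full activity with enzyme and -100% = basal without enzyme.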 The essentials: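 Endpoint fluorogenic assay at pH 5.0: compounds (0.7 nM to 77 uM) titrated against 4 nM rice enzyme and 400 uM 4-MU-alpha-glucoside for 20 min at room temperature; NaOH/glycine stop, read ex 365/em 440 nm, Hill-fitted AC50.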

Test [15] can be described thus: Cell Viability - LYMP2-018 (AID 985).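 Note: plate controls were DMSO only for no effect and tetraoctylammonium bromide at 92 µM for full effect; nearly all actives have a fitted effect of over 50% in size.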 In a few lines: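 In this qHTS viability assay, cells are treated for 24 hr and cellular ATP is quantified by luciferase-based luminescence, with tetraoctylammonium bromide as positive control.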
Test [16] is described as follows: qHTS Assay for Lipid Storage Modulators (AID 1519; calls by dose curve; for activity change, negative = inhibition: % is set by controls: 0 for no effect and ±100 for the full control effect). The following applies: Drosophila S3 cells, BODIPY lipid droplet/cell ratio, laser cytometry, cells loaded with oleic acid. In a few lines:
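Cells seeded at 5,000 per well were treated with compounds over a concentration series and loaded with oleic acid (400 uM, as added). Lipid droplet fluorescence (488 nm excitation, 500-530 nm channel) was read by laser-scanning cytometry and normalized to 20 uM Triacsin C.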
A general note: qHTS replaces the single test concentration by a dilution series.

The target in test [17] is DNA repair nuclease/redox regulator APEX1 (Homo sapiens) (UniProt P27695). Put plainly: qHTS Validation Assay for Inhibitors of the Human Apurinic/apyrimidinic Endonuclease 1 (APE1) (AID 1705; note: potency is the fitted concentration of half-maximal effect;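 for activity change, negative = inhibition: TAMRA fluorescence gain over two minutes as APE1 cuts a quenched THF abasic duplex; % is set by controls: 0 for no effect and ±100 for the full control effect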). The essentials:
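Endonuclease activity of human APE1 is followed as dequenching when the enzyme incises a tetrahydrofuran abasic site in a short duplex labelled 5'-TAMRA/3'-BHQ-2 (50 nM final), after 15 min enzyme–compound preincubation at room temperature.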

A short description of test [18]: Counterscreen for APE1 Inhibitors: Fluorescent Dye Displacement Validation Assay (AID 1707).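 Note: plate controls were ThO with dsDNA and no compound for no effect and ThO without dsDNA for full effect.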 In a few lines:
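Reaction mixture of 250 nM Thiazole Orange and 50 nM double-stranded abasic-site DNA was dispensed, compounds were pin-transferred, and fluorescence was read at endpoint (480 nm ex, 540 nm em). Reduced fluorescence indicated dye displacement by DNA binding.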
For orientation: Counterscreens check selectivity or assay interference.

Test [19] addresses Endonuclease 4 (Escherichia coli (strain K12)) (UniProt P0A6C1). Put plainly: Counterscreen for APE1 Inhibitors: qHTS Validation Assay for Inhibitors of Endonuclease IV (AID 1708). For activity change, negative = inhibition: % is set by controls: 0 for no effect and ±100 for the full control effect. Note: potency is the fitted concentration of half-maximal effect. The essentials:
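The reaction buffer contained 50 mM Tris-HCl pH 7.5, 50 mM NaCl, 2 mM MgCl2, 1 mM DTT and 0.01% Tween-20. Incision of a 50 nM fluorophore/quencher THF substrate by 2 nM enzyme was measured kinetically.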

[20] abbreviates: measured here: cell count channel max response.
Setting [21] is: measured here: lipid channel max response.

Several values for one entry are separate records, joined by “and”; a condition that tells them apart may be missing. Equal entries are not always repeated. Inconclusive results are not listed. Activity calls are given as the source filed them. Unless noted, calls come from the whole dose curve; as a rule, active = well fitted curve in the direction sought with a large enough effect; inconclusive = small, poorly fitted or top-dose-only effect, or another doubt; inactive = no such curve, though single readings can be large; an effect the other way counts as inactive or inconclusive.

Sequence of DNA repair nuclease/redox regulator APEX1 (Homo sapiens) (P27695 whole entry, looked up): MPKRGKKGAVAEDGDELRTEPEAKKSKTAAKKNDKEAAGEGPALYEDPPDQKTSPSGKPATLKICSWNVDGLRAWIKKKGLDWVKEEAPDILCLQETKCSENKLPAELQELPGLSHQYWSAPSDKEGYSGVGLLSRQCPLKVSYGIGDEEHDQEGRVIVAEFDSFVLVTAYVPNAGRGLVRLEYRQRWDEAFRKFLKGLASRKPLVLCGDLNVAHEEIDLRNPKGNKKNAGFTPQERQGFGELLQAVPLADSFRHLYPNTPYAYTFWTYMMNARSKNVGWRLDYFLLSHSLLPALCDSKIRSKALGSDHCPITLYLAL
Sequence of Alpha-galactosidase A (Homo sapiens) (P06280 whole entry, looked up): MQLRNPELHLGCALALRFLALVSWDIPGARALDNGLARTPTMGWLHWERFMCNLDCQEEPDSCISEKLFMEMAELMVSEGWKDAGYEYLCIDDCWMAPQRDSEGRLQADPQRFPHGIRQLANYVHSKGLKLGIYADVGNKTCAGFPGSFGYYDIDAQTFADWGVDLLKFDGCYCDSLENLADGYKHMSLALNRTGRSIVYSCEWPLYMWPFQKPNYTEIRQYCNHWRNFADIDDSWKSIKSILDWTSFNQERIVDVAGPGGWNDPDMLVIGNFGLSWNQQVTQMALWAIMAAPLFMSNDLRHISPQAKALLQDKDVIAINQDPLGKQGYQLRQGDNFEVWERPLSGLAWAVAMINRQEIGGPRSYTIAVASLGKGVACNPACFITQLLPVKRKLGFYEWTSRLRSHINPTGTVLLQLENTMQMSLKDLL

For `C[C@]12C[C@H](O)[C@H]3[C@@H](CCC4=CC(=O)CC[C@@]43C)[C@@H]1CC[C@@H]2C(=O)CO`, the compound was called inactive in test [1], in test [5], in [9], in test [11] and in test [14]. Besides, the Potency result in [2], in test [3], in test [4], in [6], in test [7] and in test [8] was “inactive” throughout. Besides, the Potency result in [10], in test [12] and in test [13] was “inactive” each time.

As to `COc1ccccc1O`, the result in [1], in test [5] and in test [9] was inactive. The Potency result in [2], in [3], in test [4], in test [6], in test [15] and in test [7] was “inactive” in each case. In addition, the Potency result in [8], in test [10], in test [12] and in [13] was “inactive” in each case.

With `NC1CCN(c2cccc(Cl)n2)CC1`, the result in test [11] and in test [14] was inactive. Moreover, the activity change, negative = inhibition in test [16] (at 57.5 µM (top of the series)) is 5.71% (inactive) and 0.974% (inactive). The max response in [16] (setting [20]) was -16.7% and 37.1%; in [16] (setting [21]), -10.9% and 36.3%. The Potency entry in test [17], in test [18] and in test [19] was “inactive” in each case.

On to `CNC(=O)Oc1ccc2c(c1)[C@]1(C)CCN(C)[C@@H]1N2C`, for which the Potency entry in test [17], in test [18] and in test [19] was “inactive” throughout.

`CC1=C(CC(=O)O)c2cc(F)ccc2/C1=C\c1ccc(S(C)=O)cc1` (centres undefined): the compound was classed as inactive in test [14]. Also, the Potency result in test [17], in [18] and in test [19] was “inactive” in each case.

In the case of `[Cl][In]([Cl])[Cl]`, the compound was called inactive in test [1], in test [5] and in [9]. Also, the Potency result in [2], in [3], in [4], in test [6], in test [15] and in [7] was “inactive” each time. Moreover, the Potency result in test [8], in test [10], in test [12] and in test [13] was “inactive” throughout.

Regarding `CCN(CC)CCCC(C)Nc1c2ccc(Cl)cc2nc2ccc(OC)cc12` (centres undefined), the activity change, negative = inhibition in test [16] (at 57.5 µM (top of the series)) was 9.16% (inactive) and 1.41% (inactive). Moreover, the max response in [16] (setting [20]) is 2.35% and -26.6%; in [16] (setting [21]), 14.1% and -23.7%. Besides, the Potency is 15.8 µM (active) in test [17] and 12.6 µM (active) in test [19].

With `O=C1O[C@H]([C@@H](O)CO)C(O)=C1O`, the call in test [1], in test [5] and in test [9] was inactive. Moreover, the Potency result in [2], in test [3], in [6], in [15], in [7] and in test [8] was “inactive” each time. The Potency result in [10], in test [12] and in [13] was “inactive” each time.

As for `C#CCN(C)Cc1ccccc1`, the compound was classed as inactive in [11] and in test [14]. Besides, the activity change, negative = inhibition in test [16] (at 25.7 µM (top of the series)) is -2.03% (inactive). Further, the max response in test [16] (setting [20]) is -10.9%; in [16] (setting [21]) it was -13.8%. Moreover, the Potency result in test [17], in test [18] and in test [19] was “inactive” each time.

For the compound `CCCCCCCCCCCCOS(=O)(=O)O`, the compound was classed as inactive in test [1], in test [5] and in test [9]. For the same compound, the Potency result in test [2], in test [3], in test [4], in [6], in test [15] and in test [7] was “inactive” throughout. For the same compound, the Potency result in test [8], in test [10], in [12] and in test [13] was “inactive” each time.

Turning to `CCCCOC(=O)c1ccc(O)cc1`, the compound was classed as inactive in test [1], in [5] and in test [9]. Moreover, the Potency entry in test [2], in [3], in test [4], in [6], in test [15] and in test [7] was “inactive” in each case. Further, the Potency result in [8], in [10], in test [12] and in [13] was “inactive” each time. Further, the activity change, negative = inhibition in test [16] (at 25.7 µM (top of the series)) is -2.55% (inactive). Also, the max response is -1.21% in test [16] (setting [20]) and -4.1% in test [16] (setting [21]).

As to `Cc1cc(N)c2ccccc2[n+]1CCCCCCCCCC[n+]1c(C)cc(N)c2ccccc21`, the result in test [11] and in [14] was inactive.

On to `Oc1cccc(O)c1`, for which the result in test [1], in [5] and in [9] was inactive. The Potency entry in [2], in [3], in test [4], in [6], in test [15] and in test [7] was “inactive” each time. Besides, the Potency result in test [8], in [10], in test [12] and in test [13] was “inactive” throughout. In addition, the activity change, negative = inhibition in test [16] (at 57.5 µM (top of the series)) was 4.72% (inactive). Moreover, the max response is 10.3% in test [16] (setting [20]) and 16.6% in test [16] (setting [21]).

Consider `CN(C)CCOC(C)(c1ccccc1)c1ccccn1` (centres undefined), for which the Potency entry in test [17], in test [18] and in [19] was “inactive” each time.

Regarding `CN(C)CCC=C1c2ccccc2CCc2ccccc21`, the outcome in test [11] and in [14] was inactive. In addition, the Potency entry in [12], in test [17] and in [18] was “inactive” throughout.

Regarding `C[C@]12CC[C@@H]3c4ccc(O)cc4CC[C@H]3[C@@H]1CCC2=O`, the call in test [11] and in [14] was inactive. The Potency result in [17] and in [18] was “inactive” each time.

As for `CC(C)C(=O)c1c(C(C)C)nn2ccccc12`, the result in test [11] and in test [14] was inactive. For the same compound, the Potency entry in [17], in test [18] and in [19] was “inactive” throughout.
